Screening results from PubChem BioAssay.
This is one part of a sample in which hits are shown more often than they occur.
ROCK2 inh: blocks human Rho kinase 2 activity | purified ROCK2, Kinase-Glo ATP depletion luminescence | inhibition, % at 6 µM | 60,000 compounds, 0.35% hits | AID 604;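 active means inhibition above the screen-wide mean inhibition plus 3 SD, cut at about 18% in these data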;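 further: plate controls were DMSO wells for no effect and Y-27632 control wells after no-enzyme background subtraction for full effect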
Target sequence (O75116 whole entry, looked up): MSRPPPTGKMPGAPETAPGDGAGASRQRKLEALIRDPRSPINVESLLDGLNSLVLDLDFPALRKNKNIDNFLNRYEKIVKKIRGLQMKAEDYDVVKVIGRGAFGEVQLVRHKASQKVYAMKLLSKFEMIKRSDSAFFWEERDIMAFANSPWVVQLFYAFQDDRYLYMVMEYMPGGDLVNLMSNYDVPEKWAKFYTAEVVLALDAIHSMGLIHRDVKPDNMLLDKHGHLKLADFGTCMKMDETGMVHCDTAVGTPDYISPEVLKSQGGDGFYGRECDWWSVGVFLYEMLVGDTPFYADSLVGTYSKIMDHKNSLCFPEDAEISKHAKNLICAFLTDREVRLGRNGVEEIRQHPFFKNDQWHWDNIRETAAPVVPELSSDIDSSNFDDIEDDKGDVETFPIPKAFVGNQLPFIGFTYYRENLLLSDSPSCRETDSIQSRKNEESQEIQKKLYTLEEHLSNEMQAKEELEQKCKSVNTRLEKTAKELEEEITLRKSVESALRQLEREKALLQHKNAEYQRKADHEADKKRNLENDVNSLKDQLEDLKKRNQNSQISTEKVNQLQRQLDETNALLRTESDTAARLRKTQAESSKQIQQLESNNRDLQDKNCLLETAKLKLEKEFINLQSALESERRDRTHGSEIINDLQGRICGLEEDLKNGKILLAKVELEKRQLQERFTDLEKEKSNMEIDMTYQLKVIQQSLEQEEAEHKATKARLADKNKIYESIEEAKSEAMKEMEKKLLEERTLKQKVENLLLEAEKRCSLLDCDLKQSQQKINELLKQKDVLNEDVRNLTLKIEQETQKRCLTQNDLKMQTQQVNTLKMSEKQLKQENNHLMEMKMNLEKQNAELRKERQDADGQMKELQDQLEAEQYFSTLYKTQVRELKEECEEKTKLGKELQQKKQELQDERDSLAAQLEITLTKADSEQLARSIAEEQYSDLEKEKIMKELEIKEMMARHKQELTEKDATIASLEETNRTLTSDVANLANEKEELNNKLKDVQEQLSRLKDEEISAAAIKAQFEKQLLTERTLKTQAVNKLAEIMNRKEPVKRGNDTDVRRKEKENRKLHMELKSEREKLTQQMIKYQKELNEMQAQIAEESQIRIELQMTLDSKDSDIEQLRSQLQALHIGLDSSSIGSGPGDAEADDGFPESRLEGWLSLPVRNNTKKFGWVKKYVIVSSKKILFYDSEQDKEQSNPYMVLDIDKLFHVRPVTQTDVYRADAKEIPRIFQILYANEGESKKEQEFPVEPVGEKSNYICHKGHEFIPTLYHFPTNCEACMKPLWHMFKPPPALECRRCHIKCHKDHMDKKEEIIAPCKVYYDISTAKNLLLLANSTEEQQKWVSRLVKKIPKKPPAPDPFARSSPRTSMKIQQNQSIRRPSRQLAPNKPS
D1 allo mod: D1 dopamine receptor (human) allosteric modulation; P21728; HEK293 D1, CRE-luciferase, dopamine EC30 potentiation; actives deviate in either direction; B-score at 10 µM; 58,000 compounds, 5.9% hits; AID 641;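 active means luminescence count or its row- and column-corrected plate score outside the 99.7% band of the plate's sample wells, on either side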
DAT uptake mod: modulates human dopamine transporter uptake under cocaine; Q01959; LLC-PK1 hDAT cells, [14C]-dopamine uptake with cocaine IC80; actives deviate in either direction; B-score at 10 µM; 110,000 compounds, 1.3% hits; AID 449768;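 active means Z score or B-score, a plate-position-corrected score, falls beyond the plate's 99.7% confidence bounds, in either direction; inactive means both scores lie inside the 99.7% bounds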;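 further: scored against the spread of the other compound wells on the same plate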
PKA kinase inh: blocks human protein kinase A activity. P17612. inhibition, % at 6 µM. PKA Kemptide phosphorylation, Kinase-Glo ATP luminescence. 65,000 compounds, 0.1% hits;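 active means inhibition above the screen-wide mean inhibition plus 3 SD, cut at about 21% in these data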
D1 PAM confirm: D1 receptor (human) allosteric modulation, confirmed | shares compounds with D1 allo mod | HEK293 D1 CRE-luciferase, dopamine EC30 potentiation; active compounds read high | luminescence at 10 µM | 2,200 compounds, 88% hits;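 active means luminescence in either of two replicates above the same-plate mean plus 3 SD of the low-dose dopamine control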
D1 no dopamine: activates D1 CRE-luciferase signal without dopamine present; shares compounds with D1 allo mod; HEK293 D1 CRE-luciferase, luminescence, no dopamine; active compounds read high; luminescence at 10 µM; 1,900 compounds, 0.8% hits; AID 646; in the data active means luminescence above about 3900
Isoprot counter: counter-screen for D1 modulators: isoproterenol response in HEK293 cells. shares compounds with D1 allo mod. HEK293 D1 CRE-luciferase, isoproterenol EC30 counter-screen. calls only at 10 µM. 2,200 compounds, 63% hits. AID 647;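 active means luminescence in either replicate above plate mean of wells with a partly effective reference agonist dose plus 3 SD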;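 further: isoproterenol raises cAMP through native beta-adrenoceptor Gs so signal bypasses D1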
An asterisk follows results filed as active; i = inactive; x = not tested or not shown; + = active, no number.

SMILES	ROCK2 inh	D1 allo mod	DAT uptake mod	PKA kinase inh	D1 PAM confirm	D1 no dopamine	Isoprot counter
COc1cc(OC)cc(-c2cc3nc4c(c(N5CCN(c6ncccn6)CC5)n3n2)CCCC4)c1	2.5	x	0.535	3.4	x	x	x
COC(=O)C1=C(COc2ccccc2)NC(=O)NC1c1ccc2ccccc2c1 (stereo not given)	x	x	0.437	x	x	x	x
CCOC(=O)c1cnc(SC2CC(=O)N(c3ccccc3)C2=O)nc1N (stereo not given)	x	x	-1.23	x	x	x	x
CCC(=O)Nc1sc2c(c1C#N)CC(C)(C)NC2(C)C	x	6.36*	0.00329	-1.4	7612	1848	i
CC(=O)c1ccc(NC(=O)c2noc3c2CCCCC3)cc1	4.6	-2.06	x	2.7	x	x	x
COc1ccc(Nc2ncc3c(n2)CC(c2ccc(OC)cc2)CC3=O)cc1 (stereo not given)	1.2	7.52*	1.03	6.7	11768*	1536	+
COc1ccc(-c2cc(N)n(S(=O)(=O)c3c(F)c(F)c(F)c(F)c3F)n2)cc1OC	-5.4	4.95*	-1.31	-3.5	11216*	1688	+
CCOC(=O)N1CCN(CC(=O)Nc2ccc(Oc3ccccc3)cc2)CC1	x	x	-0.157	x	x	x	x
COc1ccc(CSc2nnc(Cc3sc(-c4ccccc4)nc3-c3ccccc3)o2)cc1	x	x	0.185	x	x	x	x
COc1ccc(C(=O)N2CCN(S(=O)(=O)c3ccc(C)cc3C)CC2)cc1OC	3.5	4.65*	1.33	6.8	10368*	1512	+
CCC1(C)Cc2c(C#N)c(N)sc(=S)c2CO1 (stereo not given)	-3.3	20.1*	0.856	0.7	18368*	1660	+
OCc1cccnc1	x	x	-0.00511	x	x	x	x
Cn1c(=O)n(CC(=O)O)c(=O)c2c1nc1n2CCS1	-1.0	5.72*	-0.362	-0.4	4976	1656	i
O=C1OCc2ccc(NC(=O)C3CCCCC3)cc21	x	7.51*	-0.552	-2.0	7424	1748	i
Cc1ccc(S(=O)(=O)Nc2nc(C)c(NC(=O)Nc3ccc(Cl)cc3Cl)s2)cc1	x	x	-1	x	x	x	x
N#Cc1c(N)sc(=S)c2c1CCCC2	5.5	x	1.1	4.3	x	x	x
COC(=O)c1sc2ccccc2c1C(=O)OC	2.9	10.3*	0.525	1.2	9140*	1712	i
COC(=O)c1ccccc1NC(=O)CN1CCN(C(=O)c2ccco2)CC1	-3.1	3.19*	-0.0448	-1.2	8328	1732	i
CCCOC(=O)C1NC(=O)N2C(C(=O)OCCC)C(C)(C)S[C@H]12 (stereo not given in full)	x	x	-0.434	x	x	x	x
CC(=O)NC1(c2ccccc2)CCN(c2nc(C)cc(C)n2)CC1	6.8	3.45*	-1.55	8.2	7128	1700	i
COC(C[C@@H](O)C[C@H](O)[C@@H](C)OCc1ccccc1)OC	x	x	0.222	x	x	x	x
CC1(c2nnc(-c3cccc(Cl)c3)o2)CC(c2ccc(Br)cc2)=NO1 (stereo not given)	x	x	-0.787	x	x	x	x
O=C(OCC(F)(F)F)c1cccc(COc2ccc3ccccc3c2)c1	x	x	-0.119	x	x	x	x
COc1ccc(NC2c3ncccc3C(=O)N2Cc2ccccc2)c(OC)c1 (stereo not given)	-8.9	19*	0.342	1.4	14524*	1572	+
O=S(=O)(NCC1CCCO1)c1ccc(S(=O)(=O)N(Cc2ccccc2F)C2CCCCC2)cc1 (stereo not given)	x	x	0.462	x	x	x	x
SMILES	ROCK2 inh	D1 allo mod	DAT uptake mod	PKA kinase inh	D1 PAM confirm	D1 no dopamine	Isoprot counter
C/C(=C/Cc1c(O)cc2oc(C)cc(=O)c2c1O)COC1OC(CO)C(O)C(O)C1O (stereo not given)	x	x	0.262	x	x	x	x
Cc1ccc(S(=O)(=O)NNC(=O)c2sc3nc(C)cc(C)c3c2-n2cccc2)cc1	x	x	1.51	x	x	x	x
COC(=O)c1cccc(CSc2nnc(-c3ccco3)n2-c2ccccc2)c1	2.9	4.25*	0.359	3.0	17968*	1916	+
COCCNc1nc(-c2cc(-c3ccc(Cl)cc3)on2)cc(C(C)C)n1	x	x	0.054	x	x	x	x
CCCCSc1nc(C)cc(C)c1S(=O)(=O)c1ccccc1C	x	x	0.367	x	x	x	x
Cn1c(/C(C#N)=C/C2CC=CCC2)nc2ccccc21 (stereo not given)	1.1	3.79*	-0.527	3.4	9264*	1596	i
OCCNc1ncnc2c1c(-c1ccccc1)c(-c1ccccc1)n2Cc1ccco1	0.9	5.8*	0.442	1.9	8384*	1284	i
C[C@@H]1CC[C@H](O)/C=C/C(=O)O[C@H](C)CC[C@H](O)/C=C/C(=O)O1	x	x	1.78	x	x	x	x
Cn1c(Cn2c(=O)sc3ccccc32)nnc1SCC(=O)N1CCOCC1	4.4	5.14*	-1.17	10.2	8076*	1508	i
Cc1cc(C(=O)CSc2nnnn2-c2ccc(O)cc2)c(C)n1Cc1ccc2c(c1)OCO2	9.7	x	-0.768	7.5	x	x	x
COC(=O)c1ccccc1NC(=O)CN1CCC(NC(=O)c2ccccc2C)CC1	-2.0	4.22*	0.00965	7.3	9492*	1252	+
CCCC(=O)OCC(=O)Nc1cc(C(C)(C)C)nn1-c1ccccc1	-4.4	4.7*	-1.17	-2.2	6968*	x	i
COC(=O)c1cccc(N2C(=O)C(Cl)=C(N3CCOCC3)C2=O)c1	5.8	4.73*	-1	7.5	5740*	1648	i
Cc1nc(N)c2c(Cc3cccc4ccccc34)nn(C(C)(C)C)c2n1	x	x	0.00671	x	x	x	x
Cc1cc(C(=O)Nc2ccc(S(=O)(=O)Nc3nccs3)cc2)c(C)o1	1.9	8.35*	-0.485	-1.3	16172*	1476	+
c1ccc(CNc2nc3ccccc3n3cnnc23)nc1	3.1	9.23*	-1.21	3.8	13992*	x	+
c1ccc(Nc2nc(N3CCCC3)nc(N3CCOCC3)n2)cc1	x	x	-0.00529	x	x	x	x
CC(=O)OC1CC(C)N(C(=O)c2ccccc2)c2ccc(C)cc21 (stereo not given)	-1.3	11.4*	0.124	8.7	11832*	1612	+
Cc1cc(C)cc(SCc2noc(C(=O)NCCCN3CCOCC3)c2C(=O)NCCCN2CCOCC2)c1	x	x	0.0141	x	x	x	x
COc1ccc(C2NC(=O)CS2)cc1OC (stereo not given)	3.1	5.76*	-0.0251	1.0	13168*	x	+
CCCCSc1nc(CCC)cc(=O)[nH]1	x	5.25*	-0.13	x	15600*	1616	+
CCCCn1c(=NC(=O)c2ccco2)c(C(=O)OCC)cc2c(=O)n3ccccc3nc21	x	5.57*	0.851	-2.2	9240*	1496	i
COC(=O)c1cc(C)sc1NC(=O)c1cccnc1	9.5	5.44*	-0.572	5.5	16836*	1548	+
CC(=O)NC(CC(C)C)C(=O)NC(CO)C(=O)NC(CCC(=O)O)C(=O)NC(C)C(=O)NC(CC(C)C)C(N)=O (stereo not given)	x	x	-0.356	x	x	x	x
